Compound activity as filed in PubChem BioAssay.
Hits are enriched below; roughly 2.7% of the tested compounds scored in any of these assays.
Nrf2 ARE act: qHTS of Nrf2 Activators; AREc32 ARE-luciferase reporter (MCF7-derived line), luminescence, 24 h; Potency, µM (top dose mostly 46.1 µM), for inactives: at the top dose activation, usual class: activators; 410,000 tested, 0.31% active; note: potency is the fitted concentration of half-maximal effect; % of control where 0% means no effect; nearly all actives have a fitted effect of over 65% in size
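Each well held 1000 AREc32 cells, which were incubated with compound for 24 hr at 37 deg C after overnight attachment, and ARE reporter activity was quantified by firefly luciferase luminescence.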
A549 tox-1: Nrf2 qHTS screen for inhibitors: counterscreen for cytotoxicity. A549 ARE-Fluc cells, CellTiter-Fluor viability, 18-24 h. Potency, µM (titrated, usually from 46 µM), for the others: top-dose activity change, negative = cytotoxicity, actives largely listed as inhibitors. 390,000 tested, 0.16% active; note: potency is the fitted concentration of half-maximal effect; % is set by controls: 0 for no effect and ±100 for the full control effect
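A549 ARE-Fluc cells in 5% FBS OPTI-MEM, 5000 cells/well, rested 2 h then exposed to compounds in concentration-response for 18-24 h at 37 °C. Viability by CellTiter-Fluor fluorescence (Ex 405/Em 525) after 30 min; luciferase luminescence (BugLite, 15 min, RT) read afterwards.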
LDHA inh: qHTS assay for inhibitors of human lactate dehydrogenase; L-lactate dehydrogenase A chain (Homo sapiens), P00338; purified LDHA, NADH/diaphorase-resazurin fluorescence; stronger effect = lower value; activity change, % (values are at about 110 or 230 µM); 480,000 tested, 0.15% active; AID 1347041, 2019; in the data active = activity change below about -30%; inconclusive = mostly about -25% to -30%;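 note: plate controls were DMSO wells for no effect and wells without enzyme for full effect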
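Resorufin fluorescence (ex540/em590), read at 0 and 20 min after diaphorase/resazurin addition, reports the NADH left after a 5 min room-temperature reaction of 2 nM human LDH5 with 0.06 mM NADH and 0.2 mM pyruvate.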
ERG-DNA inh: qHTS for Small Molecule Inhibitors of the ERG Ets/DNA interaction. Potency, µM (series often up to 76.9 µM), without a hit: top-dose FP activity, negative = inhibition, most hits filed as inhibitors. fluorescence polarization, His-ERG Ets domain / labelled DNA. 370,000 tested, 0.028% active; active = well fitted inhibition curve with a large enough effect in the polarisation, with a control signal flat; inconclusive = small, poorly fitted or top-dose-only effect, or effect the other way, or a change in a side signal; inactive = no such curve, though single readings can be large or run the other way; the % refers to the polarisation;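 note: polarization taken with two DNA probes labelled with fluorescein and Texas red; potency is the fitted concentration of half-maximal effect; % of control where 0% means no effect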
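His-tagged ERG Ets domain (1 uM in the protein solution; 300mM KCl, 50mM Tris-HCl, 1mM EDTA, 1mM DTT, pH 7.5) received compound, then a probe mix of 5 nM fluorescein-DNA and 100nM Texas-615-DNA. Fluorescence polarization was read for both dyes.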
ALOX12 inh: Primary qHTS assay for inhibitors of human arachidonate 12S-lipoxygenase (ALOX12): Round 2; Potency, µM (top dose mostly 108 µM), inactives show at the highest dose activity change, negative = inhibition, actives largely listed as inhibitors; AID 1671190, 2021; 580,000 tested, 1.1% active; purified 12hLO, xylenol orange hydroperoxide absorbance; note: potency is the fitted concentration of half-maximal effect; % is set by controls: 0 for no effect and ±100 for the full control effect
Target sequence (P18054 whole entry, looked up): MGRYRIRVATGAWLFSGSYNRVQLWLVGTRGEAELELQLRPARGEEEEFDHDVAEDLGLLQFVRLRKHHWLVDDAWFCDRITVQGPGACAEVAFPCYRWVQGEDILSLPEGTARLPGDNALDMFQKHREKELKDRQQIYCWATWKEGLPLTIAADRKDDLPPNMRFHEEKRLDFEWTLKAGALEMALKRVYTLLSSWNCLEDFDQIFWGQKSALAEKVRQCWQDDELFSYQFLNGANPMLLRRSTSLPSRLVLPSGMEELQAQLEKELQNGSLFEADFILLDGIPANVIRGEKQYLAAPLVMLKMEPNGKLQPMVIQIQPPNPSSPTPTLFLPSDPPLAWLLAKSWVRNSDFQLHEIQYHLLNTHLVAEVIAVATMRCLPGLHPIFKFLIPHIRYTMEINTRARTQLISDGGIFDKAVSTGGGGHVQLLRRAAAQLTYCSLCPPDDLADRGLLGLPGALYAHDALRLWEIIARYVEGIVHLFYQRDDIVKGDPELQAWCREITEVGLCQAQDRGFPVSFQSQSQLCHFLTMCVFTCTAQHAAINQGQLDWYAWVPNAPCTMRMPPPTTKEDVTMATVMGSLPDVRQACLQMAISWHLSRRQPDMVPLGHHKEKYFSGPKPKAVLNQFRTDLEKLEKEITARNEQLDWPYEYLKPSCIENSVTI
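Purified human 12hLO (150 nM final) in 25 mM Hepes, 0.01% Triton X-100, pH 7.0 was preincubated 15 min at room temperature with compound. Then 40 uM arachidonic acid was added, 30 min. Hydroperoxide was read by Fe-XO absorbance ratio 573/405 nm.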
Nrf2 block: Nrf2 qHTS screen for inhibitors. A549 ARE-Fluc reporter, luciferase luminescence, 18-24 h. 360,000 tested, 2.1% active. Potency, µM (doses to about 46 µM), for inactives: at the highest dose activity change, negative = inhibition, actives largely listed as inhibitors. AID 504444, 2011; note: potency is the fitted concentration of half-maximal effect; % is set by controls: 0 for no effect and ±100 for the full control effect; nearly all actives have a fitted effect of over 60% in size
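Cells were seeded and rested 2 h, then exposed to compounds for 18-24 h. CellTiter-Fluor was read first as a viability measure. BugLite was added 15 min before the final luminescent read of ARE-luciferase activity in A549 cells.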
FLuc enzyme inh: Nrf2 qHTS screen for inhibitors: Purified Fluc Biochemical Counterscreen for Hit Validation | shares compounds with Nrf2 block | 1,400 tested, 4% active | Potency, µM (series often up to 57.5 µM), without a hit: at the top dose activity change, negative = inhibition, hits mostly inhibitors | purified firefly luciferase, luminescence inhibition; note: potency is the fitted concentration of half-maximal effect; % is set by controls: 0 for no effect and ±100 for the full control effect; nearly all actives have a fitted effect of over 65% in size
A549 tox-2: Nrf2 qHTS screen for inhibitors: A549 ARE-Fluc Cytotoxicity Counterscreen for Hit Validation | shares compounds with Nrf2 block | A549 ARE-Fluc cells, cytotoxicity counterscreen | Potency, µM (top dose mostly 46.1 µM), without a hit: at the top dose activity change, negative = cytotoxicity, most hits filed as inhibitors | AID 720523, 2013 | 1,400 tested, 2% active;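 note: potency is the fitted concentration of half-maximal effect; cells exposed to compounds for 18 to 24 hours; % is set by controls: 0 for no effect and ±100 for the full control effect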
Nrf2 ARE inh: Nrf2 qHTS screen for inhibitors: Nrf2 A549 ARE-Fluc Confirmation Assay for Hit Validation; Potency, µM (top dose mostly 46.1 µM), for the others: at the highest dose activity change, negative = inhibition, usual class: inhibitors; shares compounds with Nrf2 block; 1,400 tested, 74% active; A549 ARE-firefly luciferase reporter, luminescence; note: potency is the fitted concentration of half-maximal effect; % is set by controls: 0 for no effect and ±100 for the full control effect; nearly all actives have a fitted effect of over 65% in size
An asterisk follows results filed as active; [ ] = remark or other dose. Unless noted, calls come from the whole dose curve; as a rule, active = well fitted curve in the direction sought with a large enough effect; inconclusive = small, poorly fitted or top-dose-only effect, or another doubt; inactive = no such curve, though single readings can be large; an effect the other way counts as inactive or inconclusive.

Screening C[n+]1ccc(-c2ccccc2)c2ccccc21 returned Nrf2 ARE act 1%, A549 tox-1 -15%, LDHA inh -15, ERG-DNA inh -4%, ALOX12 inh -9%, Nrf2 block 1.5µM*, FLuc enzyme inh 0% and A549 tox-2 -1%.
`CC(=NNC(=S)N1CC2CCC(CC2)C1)c1nccs1` gave Nrf2 ARE act 6%, A549 tox-1 inconclusive, LDHA inh -5, ERG-DNA inh 11%, ALOX12 inh inconclusive, Nrf2 block 1.5µM*, FLuc enzyme inh 19µM*, A549 tox-2 inconclusive and Nrf2 ARE inh 2.9µM*.
For Cc1nc(-c2ccccc2)cc([C@H]2CN3CC[C@H]2C[C@@H]3CNC(=O)C2CCC2)n1 the results were ALOX12 inh 23%[176 µM].
`COc1ccc(-c2cc([C@H]3CN4CC[C@H]3C[C@@H]4CNC(=O)c3ccc4c(c3)OCO4)n(C)n2)cc1` gave ALOX12 inh 11%.
Screening O=C(c1cn(Cc2ccccc2)c2ccccc12)N1CCC1 returned LDHA inh 6 and ALOX12 inh 18%.
Screening COc1ccc(CCNC(=O)c2cnc3sc(N4CCCCCC4)nn3c2=O)cc1 returned Nrf2 ARE act 1%, A549 tox-1 -8%, LDHA inh -5, ERG-DNA inh -2%, ALOX12 inh 0% and Nrf2 block inconclusive.
`C1CC2CCC1CNC2` gave LDHA inh 4 and ALOX12 inh 53%.
`CCCCCCC[n+]1ccc(-c2cc[n+](CCCCCCC)cc2)cc1` gave Nrf2 ARE act 0%, A549 tox-1 -23%, LDHA inh -23, ERG-DNA inh 5%, ALOX12 inh inconclusive, Nrf2 block 2.6µM*, FLuc enzyme inh -8%, A549 tox-2 -22% and Nrf2 ARE inh 8.2µM*.
For COc1ccc(CC2NCC(O)C2OC(C)=O)cc1 (stereo not drawn) the results were Nrf2 ARE act -5%, A549 tox-1 inconclusive, LDHA inh -5, ERG-DNA inh 1%, ALOX12 inh 8%, Nrf2 block 0.46µM*, FLuc enzyme inh 1%, A549 tox-2 -5% and Nrf2 ARE inh 1.5µM*.
CCC(=NC(C)c1ccccc1)c1c(O)n(C)c(=O)n(C)c1=O (stereo not drawn) was read as Nrf2 ARE act 3%, A549 tox-1 -16%, LDHA inh -14, ERG-DNA inh -5%, ALOX12 inh -11%, Nrf2 block 5.8µM*, FLuc enzyme inh 2%, A549 tox-2 -8% and Nrf2 ARE inh 7.3µM*.
COc1ccc(NC(=O)CSc2nc(-c3ccco3)cc(C(F)(F)F)n2)cc1OC was read as Nrf2 ARE act 0%, A549 tox-1 -11%, LDHA inh -8, ERG-DNA inh -5%, ALOX12 inh -14%, Nrf2 block 1.6µM*, FLuc enzyme inh -2%, A549 tox-2 -8% and Nrf2 ARE inh 2.3µM*.
For CC[C@@]1(O)C(=O)OCc2c1cc1n(c2=O)Cc2cc3ccccc3nc2-1 the results were A549 tox-1 -14%, LDHA inh -7, ALOX12 inh inconclusive, Nrf2 block 2.1µM*, FLuc enzyme inh 2%, A549 tox-2 inconclusive and Nrf2 ARE inh 0.46µM*.
Cc1cccc(N2CCN(C(=O)CCS(=O)(=O)c3ccc4c(c3)oc(=O)n4C)CC2)c1C was read as Nrf2 ARE act 0%, A549 tox-1 4%, LDHA inh -3, ERG-DNA inh 1%, ALOX12 inh 2% and Nrf2 block inconclusive.
Screening CCC(=NCCc1c[nH]c2ccccc12)c1c(O)n(C)c(=O)n(C)c1=O returned Nrf2 ARE act 3%, A549 tox-1 inconclusive, LDHA inh 1, ERG-DNA inh -5%, ALOX12 inh -27%, Nrf2 block 9.2µM*, FLuc enzyme inh 2% and A549 tox-2 -1%.
Screening CCOC(=O)c1ncn2c1CN(C)C(=O)c1cc(F)ccc1-2 returned Nrf2 ARE act 0%, A549 tox-1 -8%, LDHA inh -6, ERG-DNA inh -2%, ALOX12 inh 2%, Nrf2 block 2.1µM*, FLuc enzyme inh 3%, A549 tox-2 -8% and Nrf2 ARE inh 7.3µM*.
Screening COC(=O)C12OCC34C(CC5C(C)=C(O)C(=O)CC5(C)C3C(O)C1O)OC(=O)C(OC(=O)/C=C(\C)C(C)C)C24 (stereo not drawn) returned Nrf2 ARE act -2%, A549 tox-1 0.29µM*, LDHA inh -3, ERG-DNA inh inconclusive, ALOX12 inh 4%, Nrf2 block 0.058µM*, FLuc enzyme inh 0%, A549 tox-2 -12% and Nrf2 ARE inh 1.2µM*.
C[C@]12CCC3C(CC[C@H]4[C@@H](O)[C@H](O)CC[C@]34C)C1CCC2=O (stereo partly drawn) was read as Nrf2 ARE act 3%, A549 tox-1 1%, LDHA inh 1, ERG-DNA inh -4%, ALOX12 inh 8% and Nrf2 block 1%.
